According to PubChem BioAssay (NCATS):
The source made the active and inactive calls. The call rests on the fitted dose curve.
Potency means the concentration at half of the fitted maximal effect.

Each compound was assayed against Catechol O-methyltransferase (Homo sapiens) (UniProt P21964) (assay: Confirmatory Screen for Target Class Profiling of Small Molecule Inhibitors of Methyltransferases (AID 1745852; on activity change, negative = inhibition: on the % scale 0 is the no-effect control and ±100 the full control effect)). Conditions: MTase-Glo luminescence, SAH detection, recombinant enzyme; measured here: COMT max response; stronger effect = lower value.
Catechol O-methyltransferase (Homo sapiens), sequence (P21964 whole entry, looked up): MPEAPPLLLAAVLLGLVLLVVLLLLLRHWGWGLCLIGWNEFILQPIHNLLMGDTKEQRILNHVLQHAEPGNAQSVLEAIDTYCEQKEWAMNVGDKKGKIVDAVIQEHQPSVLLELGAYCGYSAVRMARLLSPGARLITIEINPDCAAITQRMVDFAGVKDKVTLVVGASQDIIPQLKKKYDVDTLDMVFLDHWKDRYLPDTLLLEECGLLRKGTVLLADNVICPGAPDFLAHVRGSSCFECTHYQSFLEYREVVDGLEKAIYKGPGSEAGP
Work on CC1=CC(=O)[C@@]2(C(C)C)C[C@@H]12 yielded an activity of -4.64%. For COc1ccc(-c2nc(-c3cc(C(F)(F)F)cc(C(F)(F)F)c3)n(Cc3ccc(C(N)=O)cc3)c2-c2ccc(OC)cc2)cc1, the activity was 0.0984%. With Cc1cc(C)c(NC(=O)N(Cc2ccc3c(c2)Cc2ccccc2-3)C2CCCCCC2)c(C)c1 the activity was -9.37%. CN(Cc1ccc(C(=O)O)cc1)c1ccc(OCc2c(-c3c(Cl)cccc3Cl)noc2C2CC2)nc1C(F)(F)F was tested, and the activity was -2.57%.

The compounds below were run against Guanidinoacetate N-methyltransferase (Homo sapiens) (UniProt Q14353) in the same assay as above. Conditions: MTase-Glo luminescence, SAH detection, recombinant enzyme; activity change, negative = inhibition: at 57.3 µM (top of the series) unless noted; series mostly up to 57.3 µM.
For CC1=CC(=O)[C@@]2(C(C)C)C[C@@H]12, the Potency was 48.2 µM (active). COc1ccc(-c2nc(-c3cc(C(F)(F)F)cc(C(F)(F)F)c3)n(Cc3ccc(C(N)=O)cc3)c2-c2ccc(OC)cc2)cc1 showed an activity change, negative = inhibition of -0.694%. Cc1cc(C)c(NC(=O)N(Cc2ccc3c(c2)Cc2ccccc2-3)C2CCCCCC2)c(C)c1 showed an activity change, negative = inhibition of -11.3%. CN(Cc1ccc(C(=O)O)cc1)c1ccc(OCc2c(-c3c(Cl)cccc3Cl)noc2C2CC2)nc1C(F)(F)F gave an activity change, negative = inhibition of -2.02%.
